Structures are written as SMILES. Compounds without any hit were thinned out: in the full panel of roughly 83,000, 20% have a hit.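 For each line, cells grew in 96-well plates with the test compound present at a single concentration for 48 hours.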 Values without a mark were called inactive. Active and inactive are the calls of the source. How the source made its calls: active means growth percent below 10; inactive means the rest.

This experiment relates to HL-60(TB) leukemia. The experiment can be described thus: NCI-60 one-dose screen, 48 h (100 = growth as untreated, 0 = no growth, -100 = all killed). Particulars: 10 µM unless noted.
With `NN1C(=O)CSC1=S`, the growth was 126%.
With `COc1ccc2c(c1)[n+](=O)c(/C=C/C(=O)c1cc(OC)c(OC)c(OC)c1)c(C)n2[O-]`, the growth was -49.1% (active).
For `CCN(CC)C(=O)C1CCN(C(=O)c2ccccc2)CC1` the value was 89.3%; for `NS(=O)(=O)c1cnccc1Oc1cccc2cccnc12`, 89.5%.
With `O=C(/C=C/c1cccs1)c1ccc(Cl)nc1`, the growth was 100%.
For the compound `C[C@@H]1[C@H]2[C@H](C=C3[C@@H]4CC[C@H]5Cc6nc7c(nc6C[C@]5(C)[C@H]4C[C@@H](O)[C@@]32C)C[C@@H]2CC[C@H]3C4=C[C@@H]5O[C@@]6(CC[C@](C)(CO)O6)[C@@H](C)[C@@]5(O)[C@@]4(C)[C@H](O)C[C@@H]3[C@@]2(C)C7)O[C@]12CCC(C)(C)O2`, the growth was 4.6% (active).
Take `O=C(CSc1nnc2n1S(=O)(=O)c1ccccc1N2c1ccccc1)Nc1nc2ccc(F)cc2s1`: the growth was 106%.
Consider `O=S(=O)(Nc1ccc(NS(=O)(=O)c2ccccc2)c(Cl)c1)c1ccccc1`, for which the growth was 78.4%.
For `N/C(=C\C(=O)n1nc(-c2ccccc2)cc1N)c1ccccc1` the value was 1.71% (active); for `COc1ccc(-c2nc3ccccn3c2/C=C/C(=O)c2cc(OC)c(OC)c(OC)c2)cc1`, 49.9%.
For `COc1ccc(OC)c(/C=C2\COc3ccc(O)cc3C2=O)c1` the value was 82.2%.
Take `CCCCCCCCN=C(NCCCCCCCC)SCc1cccc2ccccc12`: the growth is -43.4% (active).
For `Clc1ccc(-c2ccc(CNCC3CCNCC3)o2)c(-c2ccccc2)c1` the value was -62.3% (active).

These data come from PubChem BioAssay (NCI).
